The values below come from ChEMBL document CHEMBL2218924, “A broad activity screen in support of a chemogenomic map for kinase signalling research and drug discovery” (Biochem J, 2013).

Molecules are shown by their SMILES.

The target in experiment [1] is T1, Serine/threonine-protein kinase 3 (Homo sapiens) (UniProt Q13188).
T1 sequence (whole entry): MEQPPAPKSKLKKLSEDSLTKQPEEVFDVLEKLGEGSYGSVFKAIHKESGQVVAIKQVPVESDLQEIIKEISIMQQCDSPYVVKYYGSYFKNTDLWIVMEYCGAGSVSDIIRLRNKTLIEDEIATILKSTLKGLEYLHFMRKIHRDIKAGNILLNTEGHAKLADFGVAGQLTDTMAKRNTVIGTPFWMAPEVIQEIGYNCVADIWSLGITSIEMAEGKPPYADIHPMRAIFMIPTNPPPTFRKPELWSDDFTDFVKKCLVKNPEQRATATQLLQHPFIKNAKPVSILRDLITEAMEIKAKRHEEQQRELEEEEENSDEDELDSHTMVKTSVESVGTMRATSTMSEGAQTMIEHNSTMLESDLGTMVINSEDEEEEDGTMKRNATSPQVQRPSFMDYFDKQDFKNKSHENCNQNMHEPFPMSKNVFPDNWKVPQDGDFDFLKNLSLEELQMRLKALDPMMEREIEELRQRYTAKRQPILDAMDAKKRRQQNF
The note with it: at 1 µM.

The target in experiment [2] is T1, Serine/threonine-protein kinase 3 (Homo sapiens). The conditions noted are these: at 10 µM.
The target in experiment [3] is Serine/threonine-protein kinase 24 (Homo sapiens) (UniProt Q9Y6E0). The conditions noted are these: at 1 µM.
Sequence of Serine/threonine-protein kinase 24 (Homo sapiens) (Q9Y6E0 whole entry, looked up): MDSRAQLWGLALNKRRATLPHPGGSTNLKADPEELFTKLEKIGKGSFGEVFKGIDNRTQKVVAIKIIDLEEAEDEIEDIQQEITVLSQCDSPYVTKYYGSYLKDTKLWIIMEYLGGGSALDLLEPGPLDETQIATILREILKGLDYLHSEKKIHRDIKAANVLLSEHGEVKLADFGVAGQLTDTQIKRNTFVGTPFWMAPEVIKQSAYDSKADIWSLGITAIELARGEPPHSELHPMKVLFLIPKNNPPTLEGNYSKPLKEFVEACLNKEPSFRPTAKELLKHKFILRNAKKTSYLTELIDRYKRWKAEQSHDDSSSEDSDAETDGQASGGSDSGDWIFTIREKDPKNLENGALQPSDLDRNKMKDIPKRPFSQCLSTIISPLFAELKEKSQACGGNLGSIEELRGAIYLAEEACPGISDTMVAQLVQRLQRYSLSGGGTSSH
Experiment [4] has the same target. The conditions noted are these: at 10 µM.
Experiment [5] concerns the target T2, Tyrosine-protein kinase Mer (Homo sapiens) (UniProt Q12866).
T2 sequence (whole entry): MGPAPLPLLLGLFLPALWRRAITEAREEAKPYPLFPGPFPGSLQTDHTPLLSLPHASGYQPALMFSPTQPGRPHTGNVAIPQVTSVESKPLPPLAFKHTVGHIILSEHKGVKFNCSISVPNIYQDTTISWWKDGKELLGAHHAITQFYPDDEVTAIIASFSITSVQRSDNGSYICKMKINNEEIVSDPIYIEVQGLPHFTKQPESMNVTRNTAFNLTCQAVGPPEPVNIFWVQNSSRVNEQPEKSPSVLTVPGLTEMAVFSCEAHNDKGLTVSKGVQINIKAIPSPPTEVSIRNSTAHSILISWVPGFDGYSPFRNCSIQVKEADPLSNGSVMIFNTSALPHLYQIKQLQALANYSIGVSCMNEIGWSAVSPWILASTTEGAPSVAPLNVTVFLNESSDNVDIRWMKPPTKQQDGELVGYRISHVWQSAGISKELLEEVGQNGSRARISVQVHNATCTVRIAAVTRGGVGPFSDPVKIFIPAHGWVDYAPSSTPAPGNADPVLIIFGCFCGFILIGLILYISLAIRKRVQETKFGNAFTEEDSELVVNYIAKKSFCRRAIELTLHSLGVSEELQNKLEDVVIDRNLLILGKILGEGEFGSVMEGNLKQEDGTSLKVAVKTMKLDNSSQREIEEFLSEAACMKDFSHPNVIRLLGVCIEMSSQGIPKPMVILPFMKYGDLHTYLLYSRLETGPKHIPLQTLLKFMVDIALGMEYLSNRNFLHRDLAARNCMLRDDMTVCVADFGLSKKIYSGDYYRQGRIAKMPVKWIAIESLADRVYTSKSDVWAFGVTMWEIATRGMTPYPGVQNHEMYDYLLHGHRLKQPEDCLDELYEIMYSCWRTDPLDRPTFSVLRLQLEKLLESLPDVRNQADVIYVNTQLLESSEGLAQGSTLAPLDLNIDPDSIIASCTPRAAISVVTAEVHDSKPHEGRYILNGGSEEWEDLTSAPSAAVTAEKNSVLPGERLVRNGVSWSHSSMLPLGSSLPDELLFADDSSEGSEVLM
The conditions noted are these: at 1 µM.

Experiment [6] deals with T2, Tyrosine-protein kinase Mer (Homo sapiens). The note with it: at 10 µM.
In experiment [7] the target is Hepatocyte growth factor receptor (Homo sapiens) (UniProt P08581). The conditions noted are these: at 1 µM.
Sequence of Hepatocyte growth factor receptor (Homo sapiens) (P08581 whole entry): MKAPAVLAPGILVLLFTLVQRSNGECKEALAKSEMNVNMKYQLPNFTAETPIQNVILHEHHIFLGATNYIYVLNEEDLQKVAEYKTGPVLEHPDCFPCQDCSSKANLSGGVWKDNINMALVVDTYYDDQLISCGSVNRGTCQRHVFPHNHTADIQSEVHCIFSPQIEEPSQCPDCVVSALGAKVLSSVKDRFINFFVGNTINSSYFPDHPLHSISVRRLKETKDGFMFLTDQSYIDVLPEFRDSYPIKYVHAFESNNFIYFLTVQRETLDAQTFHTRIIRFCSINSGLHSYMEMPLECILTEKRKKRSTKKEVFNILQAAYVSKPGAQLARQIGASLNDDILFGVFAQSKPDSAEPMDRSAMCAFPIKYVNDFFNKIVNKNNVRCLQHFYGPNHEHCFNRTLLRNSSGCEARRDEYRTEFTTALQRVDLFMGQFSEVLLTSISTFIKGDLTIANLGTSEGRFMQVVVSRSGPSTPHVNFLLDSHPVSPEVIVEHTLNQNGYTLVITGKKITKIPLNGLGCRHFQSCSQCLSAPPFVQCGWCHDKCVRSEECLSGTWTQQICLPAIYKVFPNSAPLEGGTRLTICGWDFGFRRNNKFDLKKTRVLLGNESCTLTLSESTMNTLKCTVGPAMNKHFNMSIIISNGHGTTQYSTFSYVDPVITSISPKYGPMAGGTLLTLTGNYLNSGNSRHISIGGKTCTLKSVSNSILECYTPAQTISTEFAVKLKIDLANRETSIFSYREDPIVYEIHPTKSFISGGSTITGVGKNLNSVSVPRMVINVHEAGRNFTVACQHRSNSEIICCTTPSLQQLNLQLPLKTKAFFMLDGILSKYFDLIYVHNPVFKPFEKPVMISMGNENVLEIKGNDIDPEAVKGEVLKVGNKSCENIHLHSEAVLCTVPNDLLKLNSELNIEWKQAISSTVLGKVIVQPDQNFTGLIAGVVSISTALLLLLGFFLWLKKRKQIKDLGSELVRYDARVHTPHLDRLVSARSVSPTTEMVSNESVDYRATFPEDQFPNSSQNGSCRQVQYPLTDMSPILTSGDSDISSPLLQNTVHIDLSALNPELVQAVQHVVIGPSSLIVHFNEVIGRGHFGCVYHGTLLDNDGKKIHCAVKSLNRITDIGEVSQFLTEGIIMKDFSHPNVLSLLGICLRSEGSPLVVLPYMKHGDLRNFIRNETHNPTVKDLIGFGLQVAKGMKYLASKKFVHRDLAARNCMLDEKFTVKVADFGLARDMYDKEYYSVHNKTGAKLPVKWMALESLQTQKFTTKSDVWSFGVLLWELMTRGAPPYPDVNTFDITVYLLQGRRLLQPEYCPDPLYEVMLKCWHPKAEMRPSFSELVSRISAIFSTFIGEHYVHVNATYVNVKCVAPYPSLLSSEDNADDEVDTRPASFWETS
The target is the same in experiment [8]. The conditions noted are these: at 10 µM.
Experiment [9] addresses MAP kinase-interacting serine/threonine-protein kinase 2 (Homo sapiens) (UniProt Q9HBH9). The note with it: at 1 µM.
The target is the same in experiment [10]. The conditions noted are these: at 10 µM.

Sequence of MAP kinase-interacting serine/threonine-protein kinase 2 (Homo sapiens) (Q9HBH9 whole entry, looked up): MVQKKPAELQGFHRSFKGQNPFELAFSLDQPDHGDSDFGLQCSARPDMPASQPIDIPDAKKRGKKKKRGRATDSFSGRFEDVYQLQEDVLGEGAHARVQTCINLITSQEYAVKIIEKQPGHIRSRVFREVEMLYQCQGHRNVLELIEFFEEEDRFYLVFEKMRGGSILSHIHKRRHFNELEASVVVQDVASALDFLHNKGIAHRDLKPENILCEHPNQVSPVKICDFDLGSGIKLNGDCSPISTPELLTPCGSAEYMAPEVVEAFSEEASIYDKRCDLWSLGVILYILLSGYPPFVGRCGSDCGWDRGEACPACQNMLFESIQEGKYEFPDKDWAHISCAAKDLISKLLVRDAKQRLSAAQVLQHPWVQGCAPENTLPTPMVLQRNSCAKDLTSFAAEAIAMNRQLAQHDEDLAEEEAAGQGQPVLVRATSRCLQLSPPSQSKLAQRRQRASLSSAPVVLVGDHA

Turning to `CO[C@@H]1[C@H](N(C)C(=O)c2ccccc2)C[C@H]2O[C@]1(C)n1c3ccccc3c3c4c(c5c6ccccc6n2c5c31)C(=O)NC4`, the residual activity (usually the signal under treatment as a percentage of the control signal) in experiment [1] was determined as 3%; in experiment [2], 0%; in experiment [3], 17%; in experiment [4], 7%; in experiment [5], 8%; in [6] it was 6%. In addition, the residual activity in [7] was determined as 35%; in experiment [8], 40%; in [9], 44%; in experiment [10], 27%.

Take `N#C/C(=C(\N)Sc1ccc(N)cc1)c1ccccc1C(F)(F)F`: the residual activity in experiment [1] came to 76%; in [2] it was 80%; in [3], 70%; in experiment [4], 62%; in [5], 94%; in experiment [6], 94%. Also, the residual activity in [7] is 98%; in [8] it was 90%; in experiment [9], 102%; in experiment [10] it was 106%.

Regarding `COc1ccc(C(=O)Nc2sc3c(c2C(N)=O)CCCC3)cc1OC`, the residual activity was determined as 105% in experiment [1]; 91% in experiment [2]; 68% in experiment [3]; 65% in experiment [4]; 107% in [5]; 86% in experiment [6]. Besides, the residual activity in [7] is 120%; in experiment [8], 110%; in experiment [9], 99%; in experiment [10], 82%.

Turning to `N#CC(C#N)=C(N)/C(C#N)=C/c1ccc(O)cc1`, the residual activity in experiment [3] is 71%; in experiment [4], 67%; in experiment [8], 138%; in experiment [10] it was 50%.

With `Ic1cccc(CSc2nnc(-c3ccncc3)o2)c1`, the residual activity is 39% in experiment [1]; 15% in experiment [2]; 50% in [3]; 43% in experiment [4]; 69% in [5]; 48% in [6]. Also, the residual activity was determined as 126% in experiment [7], 100% in experiment [8], 91% in experiment [9] and 89% in experiment [10].

On to `CN(C)CCCn1cc(C2=C(c3c[nH]c4ccccc34)C(=O)NC2=O)c2ccccc21`, for which the residual activity in [1] came to 73%; in experiment [2], 17%; in [3], 27%; in experiment [4] it was 7%; in [5], 60%; in experiment [6], 11%. Moreover, the residual activity in experiment [8] turned out to be 58%.

`N#Cc1cnc2cnc(NCc3cccnc3)cc2c1Nc1ccc(F)c(Cl)c1`: the residual activity in [1] came out at 42%; in experiment [2] it was 4%; in experiment [3], 27%; in experiment [4] it was 15%; in experiment [9] it was 98%; in experiment [10], 79%.

With `NC(=O)c1ccc2[nH]c(-c3ccc(Oc4ccc(Cl)cc4)cc3)nc2c1`, the residual activity in experiment [1] worked out at 100%; in experiment [2] it was 74%; in experiment [3], 79%; in experiment [4], 82%; in [5], 95%; in experiment [6], 95%. For the same molecule, the residual activity in experiment [7] was determined as 128%; in experiment [8] it was 101%; in experiment [9] it was 61%; in [10], 19%.

Regarding `O=C1NC(=O)/C(=C\c2ccc3nccnc3c2)S1`, the residual activity is 96% in experiment [1]; 100% in [2]; 57% in experiment [3]; 55% in experiment [4]; 111% in [5]; 60% in experiment [6]. The residual activity in experiment [7] was 98%; in experiment [8] it was 94%; in experiment [9], 76%; in [10], 28%.

`CN(C)c1ccc(/C=C2\C(=O)Nc3ccccc32)cc1`: the residual activity was 108% in experiment [1]; 66% in experiment [3]; 49% in [4]; 51% in [5]; 36% in experiment [6]; 112% in experiment [7]. For the same molecule, the residual activity in experiment [8] was 107%; in experiment [9], 107%; in experiment [10], 95%.

`CC[n+]1c(/C=C/N(C)c2ccccc2)n(-c2ccccc2)c2ccc(-c3nc4ccccc4s3)cc21`: the residual activity stood at 109% in experiment [1]; 71% in [2]; 78% in experiment [3]; 79% in experiment [4]; 113% in experiment [5]; 48% in experiment [6]. Besides, the residual activity in experiment [7] amounted to 97%; in experiment [8], 74%; in [9] it was 104%; in [10], 63%.

As for `C[C@@H](N)[C@H]1CC[C@H](C(=O)Nc2ccncc2)CC1`, the residual activity in [1] worked out at 111%; in [2], 105%; in experiment [3] it was 98%; in experiment [4], 92%; in experiment [5], 93%; in experiment [6] it was 101%. Further, the residual activity was determined as 132% in [7], 131% in experiment [8], 106% in experiment [9] and 77% in experiment [10].

In the case of `Nc1n[nH]c2nnc(-c3c(-c4ccccc4)nn4ccccc34)cc12`, the residual activity in experiment [1] worked out at 79%; in experiment [2], 91%; in experiment [4] it was 15%; in experiment [5] it was 86%; in [6], 57%; in experiment [7], 78%. For the same molecule, the residual activity in [8] was found to be 88%; in experiment [9] it was 96%; in experiment [10], 101%.

`Cn1nc2c3c(cccc31)C(=O)c1ccccc1-2`: the residual activity in experiment [1] stood at 97%; in [3], 74%; in experiment [4], 69%; in experiment [5] it was 53%; in experiment [6], 21%; in experiment [8], 84%. In addition, the residual activity was determined as 81% in experiment [9] and 72% in experiment [10].

As to `COc1cc2ncnc(Nc3ccc(NC(=O)c4ccccc4)cc3)c2cc1OC`, the residual activity is 95% in [2]; 90% in experiment [3]; 108% in experiment [5]; 59% in experiment [6]; 88% in experiment [7]; 23% in experiment [8]. Moreover, the residual activity in experiment [9] amounted to 98%; in experiment [10], 57%.

In the case of `COc1cc2ncnc(N3CCN(C(=O)Nc4ccc(Oc5ccccc5)cc4)CC3)c2cc1OC`, the residual activity in experiment [1] is 98%; in experiment [2] it was 86%; in [3], 98%; in experiment [4], 117%; in [5] it was 97%; in experiment [6], 60%. Moreover, the residual activity in [7] turned out to be 114%; in experiment [9], 92%; in experiment [10], 64%.

Turning to `c1ccc2c(-c3ccncc3)c[nH]c2c1`, the residual activity in experiment [1] was determined as 103%; in [2], 81%; in experiment [3] it was 61%; in [4], 69%; in experiment [5] it was 100%; in experiment [6], 73%. In addition, the figures for the residual activity in experiment [8], in [9] and in experiment [10] were 68%, 35% and 9%, respectively.

Consider `COc1ccc(CNc2nc(N(CCO)CCO)nc3c2ncn3C(C)C)cc1`, for which the residual activity came out at 107% in [1]; 104% in experiment [2]; 65% in [3]; 60% in experiment [4]; 90% in experiment [5]; 60% in [6]. Also, the residual activity was determined as 122% in experiment [7], 85% in experiment [8], 99% in [9] and 100% in experiment [10].
